{"source": "the supplement of paper PMC12350171", "settings_in_all_cases": "20 µM", "key": {"[1]": {"test_system": "Haemophilus parainfluenzae", "experiment": "growth AUC normalised to DMSO control (fraction of control); higher = less growth inhibition, active = hit call of the paper", "method_in_brief": "(§1)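 Pathogens were passaged twice under anaerobic conditions, then inoculated into pre-reduced mGAM plates at a starting OD578 of 0.01, with compound at 20 μM and 1% DMSO, and sealed with breathable membranes. For Haemophilus parainfluenzae, the medium was supplemented with hemin and NAD. OD578 was read every hour for 24 h in three biological replicates. Growth-curve AUC was calculated by the trapezoidal rule up to the exponential-to-stationary transition and normalised to DMSO controls on the same plate.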"}, "[2]": {"test_system": "Salmonella enterica typhimurium", "experiment": "growth AUC normalised to DMSO control (fraction of control); higher = less growth inhibition, active = hit call of the paper", "method_in_brief": "as §1"}, "[3]": {"test_system": "Shigella flexneri", "experiment": "growth AUC normalised to DMSO control (fraction of control); higher = less growth inhibition, active = hit call of the paper", "method_in_brief": "as §1"}, "[4]": {"test_system": "Vibrio cholerae", "experiment": "growth AUC normalised to DMSO control (fraction of control); higher = less growth inhibition, active = hit call of the paper", "method_in_brief": "as §1"}, "[5]": {"test_system": "Yersinia pseudotuberculosis", "experiment": "growth AUC normalised to DMSO control (fraction of control); higher = less growth inhibition, active = hit call of the paper", "method_in_brief": "as §1"}, "[6]": {"test_system": "P. vulgatus RND KO", "experiment": "growth AUC normalised to DMSO control (median) (fraction of control); higher = less growth inhibition, active = hit call of the paper", "method_in_brief": "(§2)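 Area under the growth curve, calculated by the trapezoidal rule up to entry into stationary phase, was normalised to vehicle wells on the same plate. Strains had been passaged twice overnight without oxygen and then grown in mGAM in 96-well plates from OD578 0.01, each with an approved-drug library compound at 20 μM in 1% DMSO. OD578 was read hourly over 24 h in an anaerobic incubator, and the median of three biological replicates is given.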"}, "[7]": {"test_system": "P. vulgatus WT", "experiment": "growth AUC normalised to DMSO control (median) (fraction of control); higher = less growth inhibition, active = hit call of the paper", "method_in_brief": "as §2"}, "[8]": {"test_system": "S. enterica typhimurium WT", "experiment": "growth AUC normalised to DMSO control (median) (fraction of control); higher = less growth inhibition, active = hit call of the paper", "method_in_brief": "as §2"}, "[9]": {"test_system": "S. enterica typhimurium tolC KO", "experiment": "growth AUC normalised to DMSO control (median) (fraction of control); higher = less growth inhibition, active = hit call of the paper", "method_in_brief": "as §2"}}, "note": "Structures can show the parent of a compound that is named as a salt. Values without a mark were called inactive.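 Wherever growth AUC normalised to DMSO control (median) is given: active when median AUC fell below 0.1.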", "data": [{"smiles": "O=C1c2c(O)cccc2Cc2cccc(O)c21", "note": "[Anthralin]", "values": [{"measurement": "growth AUC normalised to DMSO control", "setting": "[1]", "result": 1.39}]}, {"smiles": "CO[C@@]1(NC(=O)C(C(=O)O)c2ccc(O)cc2)C(=O)N2C(C(=O)O)=C(CSc3nnnn3C)CO[C@@H]21", "note": "(stereo partly specified) [Moxalactam disodium salt]", "values": [{"measurement": "growth AUC normalised to DMSO control", "setting": "[1]", "result": "0.076 (active)"}]}, {"smiles": "Cc1cc2c(cc1S(N)(=O)=O)S(=O)(=O)CCC2", "note": "[Meticrane]", "values": [{"measurement": "growth AUC normalised to DMSO control", "setting": "[1]", "result": 1.04}]}, {"smiles": "O=S(=O)(O)c1cc(O)ccc1O", "note": "[Ethamsylate diethylammonium salt]", "values": [{"measurement": "growth AUC normalised to DMSO control", "setting": "[1]", "result": 0.98}]}, {"smiles": "Nc1ccc(C(=O)NCC(=O)O)cc1", "note": "[Aminohippuric acid]", "values": [{"measurement": "growth AUC normalised to DMSO control", "setting": "[1]", "result": 1}]}, {"smiles": "CC[N+](CC)(CC)CCC(O)(c1ccccc1)C1CCCCC1", "note": "(stereo unspecified) [Tridihexethyl chloride]", "values": [{"measurement": "growth AUC normalised to DMSO control", "setting": "[1]", "result": 1.05}]}, {"smiles": "CN1[C@@H]2CC[C@H]1C[C@@H](OC(=O)c1c[nH]c3ccccc13)C2", "note": "[Tropisetron hydrochloride]", "values": [{"measurement": "growth AUC normalised to DMSO control", "setting": "[1]", "result": 1}]}, {"smiles": "CC(C)(C)NC(=O)[C@H]1CC[C@H]2[C@@H]3CC[C@H]4NC(=O)C=C[C@]4(C)[C@H]3CC[C@]12C", "note": "[Finasteride]", "values": [{"measurement": "growth AUC normalised to DMSO control", "setting": "[1]", "result": 1.06}]}, {"smiles": "CCCN(CCC)CCc1cccc2c1CC(=O)N2", "note": "[Ropinirole hydrochloride]", "values": [{"measurement": "growth AUC normalised to DMSO control", "setting": "[1]", "result": 1}]}, {"smiles": "CC[C@H](C)[C@H]1O[C@]2(C=C[C@@H]1C)C[C@@H]1C[C@@H](C/C=C(\\C)[C@@H](O[C@H]3C[C@H](OC)[C@@H](O[C@H]4C[C@H](OC)[C@@H](O)[C@H](C)O4)[C@H](C)O3)[C@@H](C)/C=C/C=C3\\CO[C@@H]4[C@H](O)C(C)=C[C@@H](C(=O)O1)[C@]34O)O2.CO[C@H]1C[C@H](O[C@H]2[C@H](C)O[C@@H](O[C@@H]3/C(C)=C/C[C@@H]4C[C@@H](C[C@]5(C=C[C@H](C)[C@@H](C(C)C)O5)O4)OC(=O)[C@@H]4C=C(C)[C@@H](O)[C@H]5OC/C(=C\\C=C\\[C@@H]3C)[C@]54O)C[C@@H]2OC)O[C@@H](C)[C@@H]1O", "note": "[Avermectin B1]", "values": [{"measurement": "growth AUC normalised to DMSO control", "setting": "[2]", "result": 1.02}, {"measurement": "growth AUC normalised to DMSO control", "setting": "[3]", "result": 1.03}, {"measurement": "growth AUC normalised to DMSO control", "setting": "[4]", "result": 1.02}, {"measurement": "growth AUC normalised to DMSO control", "setting": "[5]", "result": 1.01}]}, {"smiles": "C[C@]12CC[C@H](O)C[C@@H]1CC[C@@H]1[C@@H]2CC[C@]2(C)C(=O)CC[C@@H]12", "note": "[Epiandrosterone]", "values": [{"measurement": "growth AUC normalised to DMSO control", "setting": "[1]", "result": 1}, {"measurement": "growth AUC normalised to DMSO control", "setting": "[2]", "result": 0.987}, {"measurement": "growth AUC normalised to DMSO control", "setting": "[3]", "result": 0.99}, {"measurement": "growth AUC normalised to DMSO control", "setting": "[4]", "result": 1.19}, {"measurement": "growth AUC normalised to DMSO control", "setting": "[5]", "result": 0.997}, {"measurement": "growth AUC normalised to DMSO control", "setting": "[6]", "result": 1}, {"measurement": "growth AUC normalised to DMSO control", "setting": "[7]", "result": 1.03}, {"measurement": "growth AUC normalised to DMSO control", "setting": "[8]", "result": 1}, {"measurement": "growth AUC normalised to DMSO control", "setting": "[9]", "result": 0.951}]}, {"smiles": "CCC1(C)CC(=O)NC(=O)C1", "note": "[Bemegride]", "values": [{"measurement": "growth AUC normalised to DMSO control", "setting": "[1]", "result": 1.02}, {"measurement": "growth AUC normalised to DMSO control", "setting": "[2]", "result": 1.02}, {"measurement": "growth AUC normalised to DMSO control", "setting": "[3]", "result": 1.01}, {"measurement": "growth AUC normalised to DMSO control", "setting": "[4]", "result": 1.05}, {"measurement": "growth AUC normalised to DMSO control", "setting": "[5]", "result": 1.01}, {"measurement": "growth AUC normalised to DMSO control", "setting": "[6]", "result": 1.03}, {"measurement": "growth AUC normalised to DMSO control", "setting": "[7]", "result": 1.08}, {"measurement": "growth AUC normalised to DMSO control", "setting": "[8]", "result": 1.02}, {"measurement": "growth AUC normalised to DMSO control", "setting": "[9]", "result": 1.01}]}]}
